Assay [1] can be described thus: Tanguay_ZF_120hpf_SOMI_legacy: (Legacy) Oregon State University Tanguay Lab 120 Hour Post-fertilization zebrafish Assay for Somite Malformation (AID 2283647). The method in brief:
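Tropical 5D wild-type zebrafish embryos, dechorionated with pronase at 4 hpf, were placed singly at 6 hpf and statically exposed until 120 hpf at 28C in 0.64% DMSO. Somite malformation was scored present/absent by brightfield microscopy versus DMSO.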

Assay [2] in a line: Tanguay_ZF_120hpf_CFIN_legacy: (Legacy) Oregon State University Tanguay Lab 120 Hour Post-fertilization zebrafish Assay for Caudal Fin Malformation (AID 2283649). The method in brief: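 Tropical 5D wild-type embryos, dechorionated with pronase at 4 hpf, were placed singly in wells at 6 hpf and statically exposed to compound at 28C until 120 hpf (0.64% DMSO). Caudal fin malformation was scored present/absent by brightfield microscopy.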

The nature of assay [3]: Tanguay_ZF_120hpf_PIG_legacy: (Legacy) Oregon State University Tanguay Lab 120 Hour Post-fertilization zebrafish Assay for Pigmentation Malformation (AID 2283650). The method in brief:
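Pigment malformation recorded as a binary call at 120 hpf in zebrafish (Tropical 5D) exposed singly from 6 hpf after pronase dechorionation. Static, sealed, 28C exposure, 0.64% DMSO; mortality excludes scoring; positive-direction fit against DMSO.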

Assay [4] can be described thus: Tanguay_ZF_120hpf_CIRC_legacy: (Legacy) Oregon State University Tanguay Lab 120 Hour Post-fertilization zebrafish Assay for Circulatory Malformation (AID 2283651). The method in brief:
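Binary circulatory-malformation call at 120 hpf via brightfield imaging, relative to DMSO controls. Embryos (5D strain, chorion removed) received static, light-shielded exposure at 28C.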

Assay [5] in a line: Tanguay_ZF_120hpf_SWIM_legacy: (Legacy) Oregon State University Tanguay Lab 120 Hour Post-fertilization zebrafish Assay for Swim Bladder Malformation (AID 2283654).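 Note: swim bladder malformation in each larva scored yes or no under brightfield.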 The method in brief: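 Scoring is binary for swim bladder defects at 120 hpf, by brightfield inspection of zebrafish larvae. Embryos were exposed singly from 6 hpf after pronase dechorionation, at 28C with 0.64% DMSO; mortality excluded scoring.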

A short description of assay [6]: Tanguay_ZF_120hpf_TRUN_legacy: (Legacy) Oregon State University Tanguay Lab 120 Hour Post-fertilization zebrafish Assay for Truncated Body (AID 2283655). A digest of the protocol:
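Tropical 5D wild-type embryos, dechorionated with pronase at 4 hpf, were placed singly in wells at 6 hpf and statically exposed at 28C until 120 hpf, final DMSO 0.64%. Truncated body was scored present/absent by brightfield microscopy.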

Assay [7] is described as follows: Tanguay_ZF_120hpf_NC_legacy: (Legacy) Oregon State University Tanguay Lab 120 Hour Post-fertilization zebrafish Assay for Notochord and Tail Malformation (AID 2283656). The method in brief:
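Binary notochord-distortion calls, made by brightfield inspection, form the read-out; activity is fitted in the positive direction against DMSO. Exposure ran statically from 6 to 120 hpf at 28C with 0.64% DMSO.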

Assay [8] can be described thus: Tanguay_ZF_120hpf_PFIN_legacy: (Legacy) Oregon State University Tanguay Lab 120 Hour Post-fertilization zebrafish Assay for Pectoral Fin Malformation (AID 2283648).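 Note: each larva judged yes or no for fin defect by brightfield with dead larvae skipped.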 A digest of the protocol:
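Pectoral fin malformation was recorded as a binary endpoint at 120 hpf in wild-type Tropical 5D larvae, which had been dechorionated and exposed statically from 6 hpf at 28C in 0.64% DMSO. Dead embryos were excluded.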

Read-out in assay [9]: solute carrier (SLC22A6), SLC22A6 (gene 9356)
Briefly: LTEA_HepaRG_SLC22A6: Life Technologies and Expression Analysis (LTEA) Assay for solute carrier (SLC22A6) using HepaRG (AID 2283653; active = hit-call score of the fitted dose curve at least 0.9, where 1 is the maximum; inactive = score below 0.9). The conditions noted are these: mRNA level, 48 h; actives raise or lower the signal. How it is done: LTEA_HepaRG is a cell based, multiplexed-readout assay that uses HepaRG, a human liver cell line, with measurements taken at 48 hours after chemical dosing on a 96-well plate.LTEA_HepaRG_SLC22A6 is one of 102 assay component(s) measured in the LTEA HepaRG cell culture assay. It is a marker of NR mediated transport.Data from the assay component LTEA_HepaRG_SLC22A6 was analyzed into 1 endpoint. This assay endpoint, LTEA_HepaRG_SLC22A6, was analyzed with bidirectional fitting relative to DMSO as the negative control and baseline of activity. Using a type of inducible reporter, measures of mRNA induction for gain or loss-of-signal activity can be used to understand regulation of transcription factor activity. To generalize the intended target to other relatable targets, this assay endpoint is annotated to the transporter intended target family, where the subfamily is organic anion transporter.
A total of 1060 chemcials from the ToxCast library were tested in eight-point concentration-response experiments. Cell culture and cytotoxicity assays were conducted at Thermo Fisher Scientific's Custom Services facility (Madison, WI). A single lot of human HepaRG cells (Thermo Fisher Scientific, Frederick, MD) was used for the cell culture experiments. 96-well format collagen type I coated plates of human HepaRG cells were prepared using established methods. Briefly, cryopreserved HepaRG cells were thawed, plated at a density of approximately 100,000 cells/well in HepaRG Thaw, Plate, and General Purpose media (HPRG770, Thermo Fisher Scientific), and incubated for 48 hours. […] Fluidigm's 96.96 Dynamic ArrayTM (Fluidigm, Amsterdam, the Netherlands) technology was used for gene expression analyses by quantitative reverse transcription polymerase chain reaction (qRT-PCR, performed by Quintiles/Expression Analysis, Durham, NC)89. […]

Usually AC50 stands for the concentration at which the activity in the assay is half-maximal.

SMILES strings stand for the structures. Results filed as inconclusive are left out. Active and inactive are the calls of the source. Rule for the calls, unless noted: active = hit-call score of the fitted dose curve at least 0.9, where 1 is the maximum; inconclusive = response in the unintended direction; inactive = score below 0.9.

Regarding `OCC(CO)(CO)CO`, the molecule was called inactive in assay [1], in [2], in assay [3], in assay [4], in [5] and in [6]. Further, the outcome in [7] was inactive.

As for `CCOc1ccc2[nH]cc(C(=O)NCc3ccccc3)c(=O)c2n1`, the molecule was called inactive in [1], in [8], in assay [2], in assay [3], in [6] and in assay [7].

On to `CCOC(N)=O`, for which the call in [1], in assay [2], in assay [3], in assay [4], in assay [5] and in [6] was inactive. Moreover, in [7], the molecule was classed as inactive.

For the molecule `C[C@@H](Oc1ccc(CNC(=O)c2cccnc2Oc2ccc3c(c2)OCO3)c(F)c1)C(=O)O`, the molecule was called inactive in assay [1], in assay [2], in assay [3], in assay [5] and in [6].

`COc1cc2c(c(OC)c1OC)-c1ccc(OC)c(=O)cc1[C@@H](NC(C)=O)CC2`: the AC50 in [1] was 25.5 µM (active); in assay [3] it was 22.8 µM (active). Also, the molecule was called inactive in assay [2], in [4], in assay [9], in assay [5] and in assay [7].

On to `C=CN1CCCC1=O`, for which the outcome in assay [1], in [8], in assay [3], in [5] and in [6] was inactive.

For the molecule `CC(=O)c1ccccc1`, the call in assay [1], in assay [8], in [2], in assay [3], in assay [4] and in [5] was inactive. Further, the outcome in [6] and in assay [7] was inactive.

Regarding `CC(C)C(=O)Nc1ccc([N+](=O)[O-])c(C(F)(F)F)c1`, the molecule was classed as inactive in assay [1], in assay [8], in assay [2], in assay [3], in [5] and in assay [6]. In addition, the call in assay [7] was inactive.

On to `OC[C@H]1O[C@@H]2O[C@H]3[C@H](O)[C@@H](O)[C@@H](O[C@H]4[C@H](O)[C@@H](O)[C@@H](O[C@H]5[C@H](O)[C@@H](O)[C@@H](O[C@H]6[C@H](O)[C@@H](O)[C@@H](O[C@H]7[C@H](O)[C@@H](O)[C@@H](O[C@H]1[C@H](O)[C@H]2O)O[C@@H]7CO)O[C@@H]6CO)O[C@@H]5CO)O[C@@H]4CO)O[C@@H]3CO`, for which the molecule was classed as inactive in [1], in assay [8], in assay [2], in [3], in [5] and in [6].

As to `NC(=O)N1c2ccccc2C=Cc2ccccc21`, the result in [1], in [8], in assay [2], in assay [3], in [5] and in [6] was inactive. The call in [7] was inactive.

Consider `CCCCC(CC)C(=O)OCCOCCOCCOC(=O)C(CC)CCCC` (stereo not given), for which the result in assay [1], in assay [2], in [3], in assay [4], in assay [5] and in [6] was inactive. Besides, the call in [7] was inactive.

Consider `O=S(=O)(O)c1ccc(N=Nc2c(O)ccc3cc(S(=O)(=O)O)ccc23)cc1`, for which the result in assay [1], in assay [8], in assay [3], in assay [5] and in assay [7] was inactive.

Consider `c1ccc2cc3ccccc3cc2c1`, for which the call in [1], in assay [2], in assay [3], in assay [9], in assay [5] and in [6] was inactive.

On to `O=C(O)[C@H](O)[C@@H](O)C(=O)O`, for which the molecule was called inactive in [1], in [8], in assay [2], in assay [3], in assay [5] and in assay [6]. For the same molecule, in [7], the molecule was classed as inactive.

Turning to `NC(N)=O`, the outcome in [1], in assay [8], in [2], in [3], in assay [5] and in assay [6] was inactive. The molecule was classed as inactive in assay [7].

Turning to `CC(C)CC(C)O` (stereo not given), the outcome in assay [1], in assay [8], in assay [3], in [5] and in [7] was inactive.

Turning to `Cn1cc[nH]c1=S`, the result in assay [1], in assay [2], in assay [3], in assay [4], in assay [5] and in [7] was inactive.

With `O=C(NO)C1(NS(=O)(=O)c2ccc(Oc3ccc(F)cc3)cc2)CCOCC1`, the molecule was called inactive in assay [1], in [2], in assay [3], in assay [4], in assay [5] and in assay [6]. In addition, the molecule was called inactive in [7].

For `CCCCN1C(=O)[C@@H]([C@H](O)C2CCCCC2)NC(=O)C12CCN(Cc1ccc(Oc3ccc(C(=O)O)cc3)cc1)CC2`, the molecule was classed as inactive in [1], in [2], in assay [3], in [4], in [6] and in assay [7].

Take `C=CCc1cc(S(=O)(=O)c2ccc(O)c(CC=C)c2)ccc1O`: the outcome in [1], in [2], in assay [3], in assay [5] and in assay [6] was inactive.

In the case of `NNC(=O)c1ccncc1`, the result in assay [1], in [8], in assay [2], in assay [3], in assay [5] and in assay [6] was inactive. Besides, the call in [7] was inactive.

With `CC(C)c1nnc2ccc(-c3ocnc3-c3cc(F)ccc3F)cn12`, the molecule was classed as inactive in assay [1], in assay [8], in assay [2], in [3], in assay [5] and in assay [6]. In assay [7], the call was inactive.

Regarding `c1ccc2ncccc2c1`, the molecule was called inactive in assay [1], in assay [8], in assay [2], in assay [3], in assay [5] and in assay [6]. For the same molecule, in [7], the result was inactive.

In the case of `c1ccc2c(c1)-c1cccc3c1c-2cc1ccccc13`, the result in [1], in assay [2], in [3], in assay [4], in assay [5] and in [6] was inactive.

As to `CCCc1ccccc1`, the call in assay [1], in assay [2], in assay [3], in assay [4], in assay [5] and in assay [7] was inactive.

For the molecule `O=S1(=O)CCCO1`, the molecule was classed as inactive in assay [1], in assay [2], in assay [3], in [4], in assay [5] and in assay [6].

In the case of `O=c1[nH]cnc2c1ncn2[C@H]1CC[C@@H](CO)O1`, the call in [1], in [8], in assay [2], in assay [3], in [5] and in [6] was inactive.

Turning to `O=C(O)c1ccc2c(c1)nc(C(=O)NC1CCN(C3CC3)CC1)n2Cc1cc(-c2ccc(Cl)s2)on1`, the result in assay [1], in assay [8], in assay [2], in [3], in [5] and in assay [6] was inactive. Also, the result in [7] was inactive.

With `COS(C)(=O)=O`, the molecule was classed as inactive in assay [1], in [2], in [3], in assay [4], in [5] and in [6]. The outcome in assay [7] was inactive.

In the case of `CC(C)CCCCCCOC(=O)C1CCCCC1C(=O)OCCCCCCC(C)C` (stereo not given), the molecule was called inactive in [1], in assay [2], in [3], in assay [4], in assay [5] and in assay [6]. For the same molecule, in [7], the molecule was classed as inactive.

For `CCCCCCCC1CCC(=O)O1` (stereo not given), the molecule was classed as inactive in [1], in [2], in assay [3], in assay [6] and in assay [7]. In addition, the AC50 in [8] was 51.5 µM (active).

As to `C[C@]12C=CC(=O)C=C1CC[C@H]1[C@@H]3C[C@@H](O)[C@](O)(C(=O)CO)[C@@]3(C)C[C@H](O)[C@@]12F`, the molecule was classed as inactive in [1], in assay [8], in [2], in assay [3], in assay [5] and in assay [6]. Besides, in assay [7], the molecule was classed as inactive.

The values above are taken from PubChem BioAssay (EPA / NIEHS).
